# Where a name gives a salt, the structure may show the parent alone.
# Tests used:
# Settings in all cases: incubation time: 27 h, anaerobic, 37 °C;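 for the amine columns active = adjusted P below 0.05 in both replicates with a change the same way and a mean fold change under 0.8 or over 1.25; inactive = the rest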
# [1] = test system: Clostridium sporogenes DSM 1664; assay: growth (OD595) fold change vs plate DMSO controls (fold change (ratio)); higher = more growth
# Procedure, shortened: (§1)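 Growth is calculated as fold change against the median of the DMSO control wells on each plate. Readings at 595 nm from anaerobic mGAM cultures (96-well, 27 h, 37 °C) were blank-subtracted, background-corrected with 20 µM compound solutions in water, and converted to OD by a calibration factor of 5. Fold changes above 1.5 were recorded as NA, and results are means of 2 biological replicates.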
# Escherichia coli IAI1 [2] = assay: as above
# Procedure, shortened: as §1
# [3] = test system: Klebsiella aerogenes DSM 30053; assay: as above
# Procedure, shortened: as §1
# [4] = test system: Ruminococcus gnavus DSM 108212; assay: as above
# Procedure, shortened: as §1
# [5] = test system: Klebsiella aerogenes DSM 30053; assay: fold change of Histamine concentration vs plate DMSO controls (fold change (ratio)); higher = more amine produced, active = hit call of the paper (significant change in both replicates, either direction)
# Procedure, shortened: (§2)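 In 80 µL wells, cultures of four gut bacterial strains in mGAM started at OD 0.1 before a 1:1 dilution and grew anaerobically at 37 °C for 27 h. Compounds were added to 20 µM final, except sweeteners at 50 µM final. After extraction of whole cultures with cold acetonitrile/methanol plus 0.1% formic acid and centrifugation, amines were measured by LC–triple-quadrupole MS in dynamic MRM mode against external calibration curves, with within-batch drift correction. Values give fold change over DMSO controls on the same plate, averaged across 2 biological replicates.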
# [6] = test system: Clostridium sporogenes DSM 1664; assay: fold change of Tryptamine concentration vs plate DMSO controls (fold change (ratio)); higher = more amine produced, active = hit call of the paper (significant change in both replicates, either direction)
# Procedure, shortened: as §2
# [7] = test system: Ruminococcus gnavus DSM 108212; assay: as above
# Procedure, shortened: as §2
# Escherichia coli IAI1 [8] = assay: fold change of Putrescine concentration vs plate DMSO controls (fold change (ratio)); higher = more amine produced, active = hit call of the paper (significant change in both replicates, either direction)
# Procedure, shortened: as §2
# [9] = test system: Klebsiella aerogenes DSM 30053; assay: as above
# Procedure, shortened: as §2
# Escherichia coli IAI1 [10] = assay: fold change of Cadaverine concentration vs plate DMSO controls (fold change (ratio)); higher = more amine produced, active = hit call of the paper (significant change in both replicates, either direction)
# Procedure, shortened: as §2
# [11] = test system: Klebsiella aerogenes DSM 30053; assay: as above
# Procedure, shortened: as §2
# [12] = test system: Ruminococcus gnavus DSM 108212; assay: fold change of 2-Phenylethylamine concentration vs plate DMSO controls (fold change (ratio)); higher = more amine produced, active = hit call of the paper (significant change in both replicates, either direction)
# Procedure, shortened: as §2
Compound,growth [1],growth (Escherichia coli IAI1 [2]),growth [3],growth [4],fold change of Histamine concentration [5],fold change of Tryptamine concentration [6],fold change of Tryptamine concentration [7],fold change of Putrescine concentration (Escherichia coli IAI1 [8]),fold change of Putrescine concentration [9],fold change of Cadaverine concentration (Escherichia coli IAI1 [10]),fold change of Cadaverine concentration [11],fold change of 2-Phenylethylamine concentration [12]
CC1=C(C(=O)O)N2C(=O)[C@@H](NC(=O)[C@H](N)C3=CCC=CC3)[C@H]2SC1 [Cephradine monohydrate] (20 µM),1.11,1.04,1.02,1.07,0.968 (inactive),1.04 (inactive),1 (inactive),1.05 (inactive),1 (inactive),0.921 (inactive),0.988 (inactive),0.994 (inactive)
CCCCCCCC/C=C\CCCCCCCCCCCC(=O)O [Erucic acid] (20 µM),0.975,1,1.04,1.06,1.02 (inactive),1.1 (inactive),0.851 (inactive),0.981 (inactive),1.01 (inactive),1.06 (inactive),0.99 (inactive),0.86 (inactive)
NS(=O)(=O)c1cc(C(=O)NN2C[C@@H]3[C@H]4CC[C@H](C4)[C@@H]3C2)ccc1Cl [Tripamide] (20 µM),0.981,1.01,0.978,1.08,1.01 (inactive),1.03 (inactive),1.06 (inactive),0.995 (inactive),0.981 (inactive),0.928 (inactive),0.998 (inactive),1.05 (inactive)
CCN(CC)Cc1cc(Nc2ccnc3cc(Cl)ccc23)ccc1O [Amodiaquine dihydrochloride dihydrate] (20 µM),0.973,0.964,0.915,1.02,1.03 (inactive),1.01 (inactive),1.01 (inactive),0.928 (inactive),1.01 (inactive),0.967 (inactive),0.978 (inactive),1.03 (inactive)
CC(C)NCC(O)COc1cccc2[nH]ccc12 (centres undefined) [Pindolol] (20 µM),1.03,1.13,1.01,0.881,0.989 (inactive),1.07 (inactive),1.12 (inactive),1.18 (inactive),1.04 (inactive),1.21 (inactive),1.15 (inactive),1.27 (inactive)
Cc1cc(C(C)(C)C)c(O)c(C)c1CC1=NCCN1 [Oxymetazoline hydrochloride] (20 µM),0.934,1.02,0.987,0.978,0.947 (inactive),1.03 (inactive),1.01 (inactive),0.983 (inactive),0.958 (inactive),0.968 (inactive),1.01 (inactive),0.996 (inactive)
O=C1[C@H](CC[C@H](O)c2ccc(F)cc2)[C@@H](c2ccc(O)cc2)N1c1ccc(F)cc1 [Ezetimibe] (20 µM),1.3,1.1,1.02,0.955,0.972 (inactive),0.796 (inactive),0.858 (inactive),1.02 (inactive),1 (inactive),0.987 (inactive),0.992 (inactive),0.832 (inactive)
COc1ccc(OC)c(C(O)CNC(=O)CN)c1 (centres undefined) [Midodrine hydrochloride] (20 µM),1.08,1.03,1.09,0.949,1.05 (inactive),1.03 (inactive),1 (inactive),1.01 (inactive),1 (inactive),0.995 (inactive),0.995 (inactive),1 (inactive)
CN(C)CCOC(=O)COc1ccc(Cl)cc1 [Meclofenoxate hydrochloride] (20 µM),1.13,1.02,1.01,0.995,1.11 (inactive),0.931 (inactive),0.958 (inactive),1 (inactive),1.01 (inactive),1.02 (inactive),0.979 (inactive),0.895 (inactive)
CCC(=O)OCC(=O)[C@@]1(OC(=O)CC)[C@@H](C)C[C@H]2[C@@H]3CCC4=CC(=O)C=C[C@]4(C)[C@@]3(Cl)[C@@H](O)C[C@@]21C [Beclomethasone dipropionate] (20 µM),1.19,0.997,1.04,1.22,1 (inactive),1.01 (inactive),0.937 (inactive),0.954 (inactive),1.01 (inactive),1.02 (inactive),0.995 (inactive),0.921 (inactive)
"CC(C)NC[C@@H](O)COc1ccc(CC(N)=O)cc1 [(R,+) Atenolol] (20 µM)",1.19,1.01,1.12,1.16,0.951 (inactive),1.05 (inactive),1.06 (inactive),1.19 (inactive),1.02 (inactive),0.921 (inactive),1.04 (inactive),1.08 (inactive)
Cc1ccc(S(=O)(=O)NCl)cc1 [Chloramine-T hydrate] (20 µM),0.97,0.978,1.11,1.07,0.912 (inactive),0.931 (inactive),0.992 (inactive),1.01 (inactive),1.03 (inactive),1.01 (inactive),1.02 (inactive),0.935 (inactive)
